Among the data in publication PMC7862700, “An all-to-all approach to the identification of sequence-specific readers for epigenetic DNA modifications on cytosine” are binding signal values, retold here.

Holding throughout (experiment): DAPPL (digital affinity profiling via proximity ligation, sequencing); 10 mM Tris-HCl pH 7.5, 50 mM NaCl, 1 mM DTT, 4% glycerol, room temperature, 30 min; GST-TFs on glutathione beads, 16-mer random dsDNA library, 0.1% formaldehyde crosslink after washing; high values mean tight binding
Experiment [1] concerns the target T1, FLI1 (Homo sapiens, UniProt Q01543 1-452).
T1 sequence: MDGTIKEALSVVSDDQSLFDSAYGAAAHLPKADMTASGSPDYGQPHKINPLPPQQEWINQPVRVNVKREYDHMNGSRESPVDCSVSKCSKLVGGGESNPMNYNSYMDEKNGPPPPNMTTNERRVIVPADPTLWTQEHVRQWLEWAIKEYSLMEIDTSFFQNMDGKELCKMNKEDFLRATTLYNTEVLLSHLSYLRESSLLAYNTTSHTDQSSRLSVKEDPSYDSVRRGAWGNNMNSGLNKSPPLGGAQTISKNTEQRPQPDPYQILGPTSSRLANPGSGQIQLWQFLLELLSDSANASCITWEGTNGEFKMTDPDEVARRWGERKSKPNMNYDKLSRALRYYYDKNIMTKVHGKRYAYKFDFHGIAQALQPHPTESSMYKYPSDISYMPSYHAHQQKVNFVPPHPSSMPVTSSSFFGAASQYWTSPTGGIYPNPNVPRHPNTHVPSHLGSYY
The conditions noted are these: protein: recombinant; tags: N-terminal GST; dsDNA, one strand shown. In short, it runs like this:
(§1)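 Beads coated with glutathione captured GST-fused human transcription factors that had been expressed in yeast, and the factors were then given DNA barcodes and pooled with a tag-only sample. The pools were incubated with 200 nmole of a random double-stranded 16-mer DNA library in Tris/NaCl/DTT/glycerol buffer for 30 min at room temperature, washed, crosslinked with 0.1% formaldehyde and proximity-ligated with BsaI/T4 ligase at 37 °C for 1 h. PCR amplification and Illumina NextSeq500 sequencing came last. Binding signal is each hexamer's read frequency for a factor divided by its frequency for the tag-only sample.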

In experiment [2] the target is T2, ELK1 (Homo sapiens, UniProt P19419 1-428).
T2 sequence: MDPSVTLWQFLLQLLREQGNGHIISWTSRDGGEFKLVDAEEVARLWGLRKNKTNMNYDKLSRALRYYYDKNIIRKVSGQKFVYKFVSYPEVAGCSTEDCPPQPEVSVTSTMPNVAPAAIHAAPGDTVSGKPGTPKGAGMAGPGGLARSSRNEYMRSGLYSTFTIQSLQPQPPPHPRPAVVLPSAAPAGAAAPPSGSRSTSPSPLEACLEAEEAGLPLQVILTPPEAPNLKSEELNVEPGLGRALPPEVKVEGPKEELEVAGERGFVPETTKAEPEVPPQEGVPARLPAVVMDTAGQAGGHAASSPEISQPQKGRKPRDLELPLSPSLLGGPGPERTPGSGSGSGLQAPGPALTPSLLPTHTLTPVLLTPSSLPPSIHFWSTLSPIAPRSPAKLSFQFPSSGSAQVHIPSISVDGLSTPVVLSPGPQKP
The conditions noted are these: protein: recombinant; tags: N-terminal GST; dsDNA, one strand shown. In short, it runs like this:
as §1

Experiment [3] concerns the target T3, GABPA (Homo sapiens, UniProt Q06546 1-454).
T3 sequence: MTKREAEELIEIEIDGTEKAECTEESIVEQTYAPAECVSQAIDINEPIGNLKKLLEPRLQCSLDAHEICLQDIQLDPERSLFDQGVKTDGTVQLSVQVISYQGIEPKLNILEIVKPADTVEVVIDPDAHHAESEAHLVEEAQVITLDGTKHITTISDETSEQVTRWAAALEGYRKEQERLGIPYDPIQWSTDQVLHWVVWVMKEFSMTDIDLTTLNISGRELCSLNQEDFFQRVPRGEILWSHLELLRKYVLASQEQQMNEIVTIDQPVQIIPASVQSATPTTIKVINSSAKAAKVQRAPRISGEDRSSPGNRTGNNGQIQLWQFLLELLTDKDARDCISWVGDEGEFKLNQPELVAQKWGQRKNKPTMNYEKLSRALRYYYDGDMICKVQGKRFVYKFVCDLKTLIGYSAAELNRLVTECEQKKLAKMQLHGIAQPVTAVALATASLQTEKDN
The conditions noted are these: protein: recombinant; tags: N-terminal GST; dsDNA, one strand shown. In short, it runs like this:
as §1

For experiment [4], the target named is T4, ERG (Homo sapiens, UniProt P11308 1-479).
T4 sequence: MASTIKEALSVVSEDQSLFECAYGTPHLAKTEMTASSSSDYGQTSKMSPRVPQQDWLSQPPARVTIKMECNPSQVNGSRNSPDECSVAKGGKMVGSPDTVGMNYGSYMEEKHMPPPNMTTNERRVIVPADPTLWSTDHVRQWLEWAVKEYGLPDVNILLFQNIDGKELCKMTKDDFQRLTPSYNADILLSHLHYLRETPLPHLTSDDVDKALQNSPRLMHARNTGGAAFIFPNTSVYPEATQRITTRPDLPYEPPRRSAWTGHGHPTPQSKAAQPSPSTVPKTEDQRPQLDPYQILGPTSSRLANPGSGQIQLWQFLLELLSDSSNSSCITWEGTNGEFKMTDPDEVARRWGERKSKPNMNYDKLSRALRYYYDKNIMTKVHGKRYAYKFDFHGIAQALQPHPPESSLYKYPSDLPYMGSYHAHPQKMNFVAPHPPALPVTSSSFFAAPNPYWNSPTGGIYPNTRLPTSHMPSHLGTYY
The conditions noted are these: protein: recombinant; tags: N-terminal GST; dsDNA, one strand shown. The procedure, abridged: as §1

Experiment [5] concerns the target ELF1 (Homo sapiens, UniProt P32519 1-619). The conditions noted are these: protein: recombinant; tags: N-terminal GST; dsDNA, one strand shown. The procedure, abridged: as §1
The target in experiment [6] is T5, EHF (Homo sapiens, UniProt Q9NZC4 1-300).
T5 sequence: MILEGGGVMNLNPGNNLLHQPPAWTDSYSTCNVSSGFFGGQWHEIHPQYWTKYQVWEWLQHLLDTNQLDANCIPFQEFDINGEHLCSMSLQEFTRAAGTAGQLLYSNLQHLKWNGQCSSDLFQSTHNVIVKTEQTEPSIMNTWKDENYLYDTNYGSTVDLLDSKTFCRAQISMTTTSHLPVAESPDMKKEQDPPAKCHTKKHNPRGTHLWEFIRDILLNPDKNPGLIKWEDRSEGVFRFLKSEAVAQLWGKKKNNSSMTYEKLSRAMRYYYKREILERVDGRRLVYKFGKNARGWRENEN
The conditions noted are these: protein: recombinant; tags: N-terminal GST; dsDNA, one strand shown. The procedure, abridged:
as §1

Experiment [7] has as its target SPI1 (Homo sapiens, UniProt P17947 1-270). The conditions noted are these: protein: recombinant; tags: N-terminal GST; dsDNA, one strand shown. In short, it runs like this: as §1
Experiment [8] deals with SPIB (Homo sapiens, UniProt Q01892 1-262). The conditions noted are these: protein: recombinant; tags: N-terminal GST; dsDNA, one strand shown. In short, it runs like this:
as §1

Experiment [9] concerns the target T6, FEV (Homo sapiens, UniProt Q99581 1-238).
T6 sequence: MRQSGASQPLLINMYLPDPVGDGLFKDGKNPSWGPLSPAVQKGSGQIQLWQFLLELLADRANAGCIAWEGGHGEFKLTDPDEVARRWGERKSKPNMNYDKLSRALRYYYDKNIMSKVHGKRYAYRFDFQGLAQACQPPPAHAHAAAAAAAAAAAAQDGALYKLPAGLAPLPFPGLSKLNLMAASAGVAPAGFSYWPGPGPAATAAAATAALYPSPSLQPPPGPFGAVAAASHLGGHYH
The conditions noted are these: protein: recombinant; tags: N-terminal GST; dsDNA, one strand shown. The procedure, abridged:
as §1

Experiment [10] has as its target ETV5 (Homo sapiens, UniProt P41161 1-510). The conditions noted are these: protein: recombinant; tags: N-terminal GST; dsDNA, one strand shown. In short, it runs like this:
as §1

Experiment [11] has as its target HSF1 (Homo sapiens, UniProt Q00613 1-529). The conditions noted are these: protein: recombinant; tags: N-terminal GST; chain copies: 3; dsDNA, one strand shown. The procedure, abridged: as §1
In experiment [12] the target is T7, SPIC (Homo sapiens, UniProt Q8N5J4 1-248).
T7 sequence: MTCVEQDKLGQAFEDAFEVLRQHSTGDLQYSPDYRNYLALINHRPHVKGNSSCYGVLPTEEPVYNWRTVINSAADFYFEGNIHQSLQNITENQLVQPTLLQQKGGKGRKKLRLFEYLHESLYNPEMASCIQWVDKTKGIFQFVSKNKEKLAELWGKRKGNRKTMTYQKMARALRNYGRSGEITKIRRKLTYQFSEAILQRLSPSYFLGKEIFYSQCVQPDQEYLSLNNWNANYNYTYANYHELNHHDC
The conditions noted are these: protein: recombinant; tags: N-terminal GST; dsDNA, one strand shown. The procedure, abridged:
as §1

For experiment [13], the target named is ELF4 (Homo sapiens, UniProt Q99607 1-663). The conditions noted are these: protein: recombinant; tags: N-terminal GST; dsDNA, one strand shown. The procedure, abridged: as §1
In experiment [14] the target is T8, ELF3 (Homo sapiens, UniProt P78545 1-371).
T8 sequence: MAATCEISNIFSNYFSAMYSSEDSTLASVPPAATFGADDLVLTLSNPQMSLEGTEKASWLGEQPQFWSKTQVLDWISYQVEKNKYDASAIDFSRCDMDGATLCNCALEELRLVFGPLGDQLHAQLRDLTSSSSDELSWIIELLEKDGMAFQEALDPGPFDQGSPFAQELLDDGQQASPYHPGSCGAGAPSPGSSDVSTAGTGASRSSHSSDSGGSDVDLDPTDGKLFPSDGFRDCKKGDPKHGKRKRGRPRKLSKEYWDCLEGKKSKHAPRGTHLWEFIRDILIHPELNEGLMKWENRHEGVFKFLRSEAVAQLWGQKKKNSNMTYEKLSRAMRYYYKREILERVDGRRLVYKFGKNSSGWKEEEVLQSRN
The conditions noted are these: protein: recombinant; tags: N-terminal GST; dsDNA, one strand shown. In short, it runs like this: as §1

For experiment [15], the target named is CRX (Homo sapiens, UniProt O43186 1-299). The conditions noted are these: protein: recombinant; tags: N-terminal GST; dsDNA, one strand shown. The procedure, abridged: as §1
Sequence of CRX (O43186 whole entry): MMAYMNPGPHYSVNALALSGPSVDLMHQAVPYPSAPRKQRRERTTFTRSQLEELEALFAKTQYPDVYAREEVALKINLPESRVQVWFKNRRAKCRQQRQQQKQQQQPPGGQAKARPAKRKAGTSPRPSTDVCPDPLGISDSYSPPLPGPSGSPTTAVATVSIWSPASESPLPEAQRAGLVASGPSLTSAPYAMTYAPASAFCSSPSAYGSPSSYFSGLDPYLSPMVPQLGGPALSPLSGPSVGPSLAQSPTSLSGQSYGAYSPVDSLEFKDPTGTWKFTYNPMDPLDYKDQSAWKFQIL

Sequence of ETV5 (P41161 whole entry): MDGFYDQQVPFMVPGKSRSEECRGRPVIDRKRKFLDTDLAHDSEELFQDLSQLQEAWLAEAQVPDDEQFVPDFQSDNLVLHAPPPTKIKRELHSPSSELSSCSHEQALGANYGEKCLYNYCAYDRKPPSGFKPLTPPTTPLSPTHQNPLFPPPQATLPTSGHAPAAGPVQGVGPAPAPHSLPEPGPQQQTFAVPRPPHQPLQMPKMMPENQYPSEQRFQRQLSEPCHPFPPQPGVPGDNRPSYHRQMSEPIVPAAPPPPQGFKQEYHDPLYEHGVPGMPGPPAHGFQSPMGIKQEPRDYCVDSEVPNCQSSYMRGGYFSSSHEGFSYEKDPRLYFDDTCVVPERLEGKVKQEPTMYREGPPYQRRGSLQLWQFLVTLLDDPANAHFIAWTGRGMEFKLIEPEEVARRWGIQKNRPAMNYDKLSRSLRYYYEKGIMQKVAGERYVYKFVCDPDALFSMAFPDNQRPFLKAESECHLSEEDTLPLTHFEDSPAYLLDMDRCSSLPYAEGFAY
Sequence of SPIB (Q01892 whole entry): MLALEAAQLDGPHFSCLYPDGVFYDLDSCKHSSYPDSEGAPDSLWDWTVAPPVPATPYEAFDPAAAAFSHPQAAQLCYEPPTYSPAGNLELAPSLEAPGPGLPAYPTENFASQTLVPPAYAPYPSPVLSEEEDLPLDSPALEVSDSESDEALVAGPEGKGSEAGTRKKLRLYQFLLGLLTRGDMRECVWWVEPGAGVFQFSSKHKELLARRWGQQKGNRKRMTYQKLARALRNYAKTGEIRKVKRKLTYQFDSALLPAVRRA
Sequence of ELF1 (P32519 whole entry): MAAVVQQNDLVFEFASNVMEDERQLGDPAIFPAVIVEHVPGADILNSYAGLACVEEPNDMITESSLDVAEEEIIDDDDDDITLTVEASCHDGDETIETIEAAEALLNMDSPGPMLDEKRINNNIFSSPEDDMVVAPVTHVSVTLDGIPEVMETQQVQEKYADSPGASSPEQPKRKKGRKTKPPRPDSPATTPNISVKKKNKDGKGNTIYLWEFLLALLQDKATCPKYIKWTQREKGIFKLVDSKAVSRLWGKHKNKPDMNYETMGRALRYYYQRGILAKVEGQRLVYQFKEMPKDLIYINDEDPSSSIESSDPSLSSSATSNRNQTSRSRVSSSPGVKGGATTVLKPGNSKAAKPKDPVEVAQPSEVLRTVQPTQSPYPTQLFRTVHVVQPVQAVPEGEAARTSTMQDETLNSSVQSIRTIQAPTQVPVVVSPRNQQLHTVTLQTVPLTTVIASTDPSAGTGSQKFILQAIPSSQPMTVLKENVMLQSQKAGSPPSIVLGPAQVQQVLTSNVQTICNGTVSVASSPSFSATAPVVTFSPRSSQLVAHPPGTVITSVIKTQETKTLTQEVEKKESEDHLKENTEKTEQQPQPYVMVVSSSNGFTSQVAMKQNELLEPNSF
Sequence of HSF1 (Q00613 whole entry): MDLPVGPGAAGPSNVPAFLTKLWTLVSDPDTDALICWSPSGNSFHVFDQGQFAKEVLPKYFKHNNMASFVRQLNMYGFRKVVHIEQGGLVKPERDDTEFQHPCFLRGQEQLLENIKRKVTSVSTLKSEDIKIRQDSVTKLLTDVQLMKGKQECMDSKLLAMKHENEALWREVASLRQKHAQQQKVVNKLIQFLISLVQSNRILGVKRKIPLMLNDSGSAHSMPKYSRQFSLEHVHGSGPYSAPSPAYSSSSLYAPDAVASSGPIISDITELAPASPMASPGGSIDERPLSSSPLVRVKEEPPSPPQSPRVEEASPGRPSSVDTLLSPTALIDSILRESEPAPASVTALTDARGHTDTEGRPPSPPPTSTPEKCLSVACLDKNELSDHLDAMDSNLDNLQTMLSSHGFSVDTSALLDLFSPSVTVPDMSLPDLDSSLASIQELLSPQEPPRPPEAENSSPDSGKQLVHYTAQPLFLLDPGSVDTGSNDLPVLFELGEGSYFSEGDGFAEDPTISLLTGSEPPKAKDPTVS
Sequence of ELF4 (Q99607 whole entry): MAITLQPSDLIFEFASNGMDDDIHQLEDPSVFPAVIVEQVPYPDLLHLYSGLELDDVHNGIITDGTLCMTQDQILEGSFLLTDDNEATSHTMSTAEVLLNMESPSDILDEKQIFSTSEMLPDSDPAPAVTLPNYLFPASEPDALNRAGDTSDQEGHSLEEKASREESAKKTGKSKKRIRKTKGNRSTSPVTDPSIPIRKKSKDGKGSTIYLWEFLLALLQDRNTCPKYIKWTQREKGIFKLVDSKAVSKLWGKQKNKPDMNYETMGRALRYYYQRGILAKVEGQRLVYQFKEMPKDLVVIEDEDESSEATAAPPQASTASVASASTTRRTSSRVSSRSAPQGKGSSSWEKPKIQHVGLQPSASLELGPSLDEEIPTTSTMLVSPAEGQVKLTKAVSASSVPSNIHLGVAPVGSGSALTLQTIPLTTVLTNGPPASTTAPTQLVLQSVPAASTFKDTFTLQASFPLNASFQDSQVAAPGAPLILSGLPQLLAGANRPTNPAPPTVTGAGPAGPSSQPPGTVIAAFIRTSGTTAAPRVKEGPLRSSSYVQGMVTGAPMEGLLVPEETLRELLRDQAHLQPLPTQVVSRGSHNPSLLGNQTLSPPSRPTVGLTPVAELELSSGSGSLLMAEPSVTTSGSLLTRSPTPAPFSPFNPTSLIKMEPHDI

In the case of AGACTT, the binding signal in experiment [1] is 1.09 fold enrichment (6-mer frequency, TF over GST control); in experiment [2], 1.04 fold enrichment (6-mer frequency, TF over GST control); in [3], 1.03 fold enrichment (6-mer frequency, TF over GST control); in [4], 1.09 fold enrichment (6-mer frequency, TF over GST control); in [5], 1.01 fold enrichment (6-mer frequency, TF over GST control); in experiment [6], 1.08 fold enrichment (6-mer frequency, TF over GST control). Further, the binding signal in experiment [7] was 1.09 fold enrichment (6-mer frequency, TF over GST control); in experiment [8], 1.04 fold enrichment (6-mer frequency, TF over GST control); in [9] it was 1.05 fold enrichment (6-mer frequency, TF over GST control); in experiment [10] it was 1.05 fold enrichment (6-mer frequency, TF over GST control); in experiment [11] it was 1.15 fold enrichment (6-mer frequency, TF over GST control); in [12], 1.08 fold enrichment (6-mer frequency, TF over GST control). Moreover, the binding signal was 1.02 fold enrichment (6-mer frequency, TF over GST control) in experiment [13]; 1.13 fold enrichment (6-mer frequency, TF over GST control) in experiment [14]; 1.24 fold enrichment (6-mer frequency, TF over GST control) in experiment [15].
